# TDP1 cell noCPT – qHTS for Inhibitors of human tyrosyl-DNA phosphodiesterase 1 (TDP1): qHTS in cells in absence of CPT; AID 686978, 2013; actives 15% (n = 420,000); DT40 Tdp1-/- hTDP1 cells, no CPT, ATP luminescence, 48 h; Potency, µM (top dose mostly 46.2 µM), for inactives: at the highest dose activity change, negative = growth inhibition, hits mostly inhibitors; further: potency means the concentration at half of the fitted maximal effect; nearly all actives have a fitted effect of over 55% in size
#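 Camptothecin absent (DMSO only). Human TDP1-complemented DT40 knockout cells, 400 cells/well, 37 °C for minimum 48 hr; ATP measured via CellTiter-Glo, 30 min dark incubation, luminescence.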
# TDP1 inh – inhibitors of human tyrosyl-DNA phosphodiesterase TDP1 | actives 0.28% (n = 350,000) | recombinant TDP1, AlphaScreen DNA substrate cleavage | Q9NUW8 | Potency, µM (titrated, usually from 130 µM), for inactives: top-dose activity change, negative = inhibition, hits mostly inhibitors; further: potency means the concentration at half of the fitted maximal effect; nearly all actives have a fitted effect of over 40% in size
# Target sequence (Q9NUW8 whole entry, looked up): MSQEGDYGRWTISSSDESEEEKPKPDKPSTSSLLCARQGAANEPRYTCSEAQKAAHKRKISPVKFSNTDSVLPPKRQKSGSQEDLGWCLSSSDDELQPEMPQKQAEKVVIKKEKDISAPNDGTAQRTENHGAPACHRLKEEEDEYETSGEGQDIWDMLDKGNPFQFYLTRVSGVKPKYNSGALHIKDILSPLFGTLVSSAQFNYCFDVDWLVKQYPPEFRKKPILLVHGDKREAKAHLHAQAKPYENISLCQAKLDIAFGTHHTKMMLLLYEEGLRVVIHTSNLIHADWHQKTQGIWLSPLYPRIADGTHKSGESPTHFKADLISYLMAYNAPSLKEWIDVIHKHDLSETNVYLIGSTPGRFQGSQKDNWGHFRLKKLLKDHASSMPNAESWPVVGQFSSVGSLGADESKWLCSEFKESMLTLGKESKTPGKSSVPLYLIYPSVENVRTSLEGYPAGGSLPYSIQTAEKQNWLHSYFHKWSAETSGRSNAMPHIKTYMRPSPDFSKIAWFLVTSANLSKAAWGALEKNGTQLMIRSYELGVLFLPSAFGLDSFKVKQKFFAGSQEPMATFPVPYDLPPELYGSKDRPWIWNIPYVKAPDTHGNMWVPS
#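 E. coli-derived human Tdp1, 1 nM final. Cpd preinc 15 min RT; substrate 15 nM final, 5 min RT; AS bead mix 10 ug/ml final, 10 min RT. Signal loss = tyrosine-FITC cleavage. No-enzyme wells = max signal.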
# DT40 TDP1 CPT – DT40-hTDP1 cell growth loss with CPT | chicken DT40 Tdp1-/-;hTDP1 cells + 20 nM CPT, ATP luminescence, 48 h | Potency, µM (titrated, usually from 46.2 µM), for the others: at the top dose activity change, negative = growth inhibition, actives largely listed as inhibitors | actives 12% (n = 420,000); further: potency means the concentration at half of the fitted maximal effect; nearly all actives have a fitted effect of over 55% in size
#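 Chicken DT40 Tdp1-/- cells stably complemented with human TDP1 were seeded at 400 cells/well in medium containing 20 nM camptothecin, exposed to pin-transferred compounds, and grown at 37 °C for at least 48 hr. Viability was read as ATP luminescence.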
# IL-1B inflam inh – inhibitors of inflammasome signaling (IL-1 beta secretion); actives 4.7% (n = 360,000); AID 743279; THP-1 LPS/ATP IL-1B secretion, AlphaLISA, 16 h; hits give low values; activity change, % at 57.5 µM; in the data active means activity change below about -50%; inconclusive means mostly about -30% to -49%
#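 Secreted IL-1B measured by AlphaLISA bead assay after 16 h compound exposure of THP-1 cells; compounds (final up to 57.5 uM) added 1 h before LPS (250 ng/mL) and ATP (1.25 mM) stimulation; lower signal means less secretion.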
# Giardia killer – Giardia lamblia killing; activity change, % at 7.66 µM, hits read low; AID 540267; Giardia lamblia trophozoite viability; actives 0.15% (n = 340,000); in the data active means activity change below about -80%; inconclusive means between about -30% and that limit;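 further: parasites exposed to compound for two days anaerobically before the ATP read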
#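 Each well holds 100 Giardia trophozoites and compound. After two days (48 hrs) at 37 deg C in anaerobic conditions, ATP is quantified by luminescence.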
# ELG1 DNA repair – ELG1-dependent DNA repair inhibition | HEK293T ELG1-luciferase reporter, luminescence, 16 h; DNA damage induced by 5-fluorouridine | Potency, µM (series often up to 46.1 µM), without a hit: top-dose activity change, negative = inhibition, usual class: inhibitors | actives 2.3% (n = 330,000) | AID 504467; further: potency means the concentration at half of the fitted maximal effect; nearly all actives have a fitted effect of over 55% in size
#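 In this reporter screen, reduction of luminescence relative to DMSO vehicle indicated activity. Compounds and 5-fluorouridine were added together to 2,000 cells per well, incubated for 16 hr at 37 °C, then developed with ONE-Glo.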
# Starred values were filed as active, the others as inactive; ? = inconclusive; / = not tested or not shown; [ ] = remark or other dose. Most compounds without a hit are left out; they make up all but 19% or so of the library. Unless noted, the call rests on the fitted dose curve; in most records, active means well fitted curve in the direction sought with a large enough effect; inconclusive means small, poorly fitted or top-dose-only effect, or another doubt; inactive means no such curve, though single readings can be large; an effect the other way counts as inactive or inconclusive. On the % scale 0 is the no-effect control and ±100 the full control effect.
SMILES,TDP1 cell noCPT,TDP1 inh,DT40 TDP1 CPT,IL-1B inflam inh,Giardia killer,ELG1 DNA repair
Clc1ccc(OCCCN2CCc3ccccc3C2)c(Br)c1,?,/,?,-4.4,3.7,8.5%
Cc1ccc(CCNC(=O)CN(c2cc(C)cc(C)c2)S(=O)(=O)c2c(C)noc2C)cc1,?,0.4%,-21.7%,-0.9,-13.1,28.7%
CN(Cc1ccccc1)CC1CCCN(CCc2ccccc2F)C1 (stereo not given),?,5.7%,?,-22.7,-2.5,4.1%
ClCCn1cnc2c(SCc3ccccc3Cl)ncnc21,0.82µM*,/,?,-66.8*,-4.3,/
CCCC[C@H]1COCCS(=O)(=O)N1Cc1ccc(C)cc1,25.9µM*,/,?,/,7.2,5.9%
Cc1nc(C)c(-c2csc(Nc3ccc(F)cc3)n2)s1,?,8.4%,?,-23.2,-17.9,?
Cc1ccc2c(c1)C(CCN)C(=O)N2Cc1ccccc1 (stereo not given),20.6µM*,4.8%,?,-7.2,1.7,/
COc1ccc(-c2nc3c(c(=O)[nH]c(=O)n3Cc3ccccc3)n2Cc2ccccc2)cc1,20.6µM*,4.5%,23.1µM*,?,0.2,8.2µM*
CCn1ncc2c(OCc3ccc(C#N)cc3)cc(C)nc21,?,-2.0%,?,-10.5,19.3,25.9µM*
Cc1cccc(N2CCN(C(=O)c3ccc4nc(N5CCCCC5)sc4c3)CC2)c1C,18.4µM*,/,20.6µM*,33.6,-3.2,23.1µM*
CNC[C@@H](Cc1ccccc1)NC[C@@H](CC1CCCCC1)NCCCc1ccccc1,9.2µM*,/,8.2µM*,-100.9*,-8.8,?
Cc1ccccc1C1CC(=O)Oc2cc(C)c(Br)c(C)c21 (stereo not given),/,2.0%,/,/,/,/
CCNc1ncc2nc(-c3ccc(Cl)cc3)c(=O)n(-c3ccc(OC)cc3)c2n1,13µM*,/,?,/,/,/
C[C@@H](NC(=O)c1ncn2c1c(=O)[nH]c1ccc(Br)cc12)c1ccccc1,20.6µM*,/,?,-17.5,/,/
Cc1ccc(S(=O)(=O)N(C)C[C@@H]2OCc3cn(nn3)CCCC(=O)N([C@@H](C)CO)C[C@H]2C)cc1,-5.3%,/,-0.1%,27.3,/,/
CCOc1ccccc1CNC(=O)c1oc2ccc3c(c2c1C)C(=O)CC(C)(C)O3,13µM*,1.0%,?,/,/,/
Cc1cc[n+](CC(=O)c2ccc(F)cc2)cc1,-9.9%,/,-1.1%,/,/,/
CCC1CN(CCNC(=O)c2cn3cc(C)ccc3n2)Cc2cc(OC)ccc2O1 (stereo not given),?,/,3.1%[9.04 µM],/,/,/
CN1OC[C@@H]2CN(C(=O)CCc3ccccc3)[C@H](c3cccc(-c4ccccc4)c3)C[C@@H]21,?,/,25.9µM*,0.0,19.8,/
Cc1ccc(C(=O)Nc2ccc(-c3nc4ccccc4o3)cc2)cc1Cl,?,3.1%[12.3 µM],?,/,/,/
COC(=O)c1cc2oc3ccccc3c2n1Cc1nc(-c2ccccc2Cl)oc1C,-15.6%,1.0%,-16.9%,/,/,/
COc1ccc(CCNC(=O)c2ccc3c(c2)N=C(C)c2ccccc2S3)cc1OC,?,5.0%,?,/,/,/
CCc1ccc(N=C2NC(=O)/C(=C/c3ccc(OCC(=O)O)c(OC)c3)S2)cc1,-8.2%,/,-5.9%,10.1,-16.8,2.9%
C/C(CCc1ccccc1)=N\NC(=O)CC(=O)NCCc1ccccc1,5.3%,-1.3%,6.7%,0.0,4.5,6.2%
CS(=O)(=O)Nc1ccccc1C(=O)OCC(=O)N1CCC(c2ccccc2)=N1,-0.7%,0.4%,?,-20.8,3.1,0.0%
SMILES,TDP1 cell noCPT,TDP1 inh,DT40 TDP1 CPT,IL-1B inflam inh,Giardia killer,ELG1 DNA repair
C/C(=N\NC(=O)c1c(Br)c(C)nn1C)c1cccc(NC(=O)c2ccccc2F)c1,?,7.9%,13.5%,-14.9,1.4,?
CCOc1ccccc1CNC(=O)CN1C(=O)C2CCCCN2c2ccc(C(=O)N(C)C)cc21 (stereo not given),?,5.3%,-24.4%,/,/,/
CCCCOc1ccc(/C=C/C(=O)N(CC)CC(=O)Nc2ccc3c(c2)OCCO3)cc1OC,-22.9%,4.1%,?,?,2.1,18.3µM*
CC1(c2ccccc2)CC(C)(C)n2c(O)c(C3=NC(=S)NC3=O)c3cccc1c32 (stereo not given),23.1µM*,/,?,34.3,0.3,2.5%
COc1ccc(C2=CC(c3cccc(C)c3)n3nnnc3N2)cc1 (stereo not given),16.4µM*,3.8%,?,/,-5.7,/
CN(Cc1ccccc1)C(=O)c1[nH]cnc1C(=O)NCc1ccc(CNC(=O)OC(C)(C)C)cc1,13µM*,0.1%,?,9.1,4.3,?
COc1ccc(/C=N/NC(=O)c2c(C)nc3ccc(Br)cn23)cc1OC,7.31µM*,-2.8%,8.2µM*,45.9,13.1,0.0%
COc1cccc(CNc2nc3ccccc3n2C)c1O,?,/,-13.4%,?,?,?
COc1ccc(CCNC(=O)C2CCN(S(=O)(=O)c3cccc4cccnc34)CC2)cc1OC,?,-12.4%,16.4µM*,27.6,13.5,3.8%
COc1cccc(/C=N/Nc2ccc([N+](=O)[O-])cn2)c1O,2.91µM*,/,3.26µM*,-75.6*,-7.2,?
COc1ccc(OC)c(/C(O)=C/C(=O)C(=O)Nc2ccccc2OC)c1,18.4µM*,-3.5%,?,20.9,1.3,-12.0%
C=CCNC(=O)c1ccc2c(=O)n(CCCN3CCCC3=O)c(=S)[nH]c2c1,1.6%,2.6%,12.1%,-14.5,-0.7,-1.4%
CC(=O)Nc1cccc(-c2ccnc3c2CC(C)(C(=O)NCc2cccs2)O3)c1 (stereo not given),4.11µM*,/,?,25.8,/,/
COc1ccc(-c2csc(C(O)c3ccccc3)n2)cc1 (stereo not given),?,/,?,12.3,/,/
CC(C)NC(=O)c1cccc2c1-c1ccccc1C2=O,-0.5%,/,-16.0%,-1.4,-24.6,-5.1%
O=C(/C=C/c1cccs1)Nc1ccncc1,?,-5.6%,-7.9%,?,-10.1,?
CCNC(=S)Nc1ccc(C)c(S(=O)(=O)Nc2ccccc2OC)c1,?,/,?,-16.3,-15.3,0.0%
